± gives the standard deviation.
system: MILI (PIWIL2) piRISC loaded with L1MC piRNA (26 nt); assay: pre-steady-state target cleavage rate (min^-1); guide: L1MC piRNA 5'p-UAACUAAAUACUAUGCAAGCUGUAGG; MIWI and MILI are mouse PIWI proteins and EfPiwi is from a freshwater sponge; tags in brackets are library labels; higher = faster piRNA-guided slicing of the target; details: auxiliary factor: 500 nM mouse GTSF1
Outline: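 Cleave-'n-Seq: 1 nM active affinity-purified piRISC with one synthetic guide and 0.1 nM transcribed, DNA-blocked target RNA library were mixed, with or without 500 nM GTSF1 partner protein, in HEPES–potassium acetate buffer at 33 °C for 0–8 or 0–960 min. Uncleaved targets were sequenced and normalised to depth and to weakly complementary targets, three trials were pooled, and k3 was capped at 0.0001 min^-1. The pre-steady-state cleavage rate was fitted […].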

Q: Which “pre-steady-state target cleavage rate” value does the source give for UCCUGGUAGUCCUUGCAUAGUAUUUAGAAA here?
A: 0.0521 ± 0.017

Q: With UCCUGGUACAGCUUGCAUAGAAUUUAGUAA as the sequence, how does the “pre-steady-state target cleavage rate” value read?
A: 0.0567 ± 0.024

Q: UCCUGCUACAGCUUGCAUAGUUAUUACAAA was tested. Which “pre-steady-state target cleavage rate” value did it give?
A: 0.00534 ± 0.0038

Q: UCCUCCUACUCCUUGCAUAGUAUUUAGAAA was tested. Which “pre-steady-state target cleavage rate” value did it give?
A: 0.0907 ± 0.021

Q: With UCCUCCUACAGCUUGCUAUGUAUUUUCAAA as the sequence, how does the “pre-steady-state target cleavage rate” value read?
A: 0.006 ± 0.0037

Q: UCCUGGAACAGCUUGCAUAGUAAAAAGAAA was tested. Which “pre-steady-state target cleavage rate” value did it give?
A: 0.0185 ± 0.0077

Q: With UCCUGCUACAGCUUGCAUAGAUUUUUCAAA as the sequence, how does the “pre-steady-state target cleavage rate” value read?
A: 0.0091 ± 0.0044

Q: How did the “pre-steady-state target cleavage rate” value turn out when UCCUCCUACAGCUUGCAUAUGUAUUUAGUUA was run?
A: 0.0106 ± 0.0057

Q: Which “pre-steady-state target cleavage rate” value does the source give for UCCUGGAUGUCCUUGCAUUCAAUUUAGUUA here?
A: 0.00852 ± 0.0047

Q: Which “pre-steady-state target cleavage rate” value does the source give for UCCUGGAUGUGCUUGCAUAGUAAAAAGUUA here?
A: 0.0196 ± 0.0079

Q: Which “pre-steady-state target cleavage rate” value does the source give for UCCUGGAUGAGCUUGCAUAGUUAAUAGUUA here?
A: 0.00524 ± 0.004

Q: How did the “pre-steady-state target cleavage rate” value turn out when UCCUGGAUCAGCUACGAUAGUAUUUAGUAA was run?
A: 0.0254 ± 0.0088

Q: With UCCUGCUACAGCUUGCUAAGUAUUUAGAAA as the sequence, how does the “pre-steady-state target cleavage rate” value read?
A: 0.0738 ± 0.017

Q: UCCUGGAUGUCGAUGCAUAGUAUUUAUGUUA was tested. Which “pre-steady-state target cleavage rate” value did it give?
A: 0.106 ± 0.022

Q: For UCCUGGAUGUCCUAGCUUAGUAUUUAGUUA, which “pre-steady-state target cleavage rate” value is on record?
A: 0.0102 ± 0.0041

Q: With UCCUGGAACACCUUGCAUAGAAUUUAGUUA as the sequence, how does the “pre-steady-state target cleavage rate” value read?
A: 0.0907 ± 0.036

Q: UCCUGGUACAGCUUGCUUAGUAUUUUGUUA was tested. Which “pre-steady-state target cleavage rate” value did it give?
A: 0.0736 ± 0.021

Q: Which “pre-steady-state target cleavage rate” value does the source give for UCCUGGAUGUGCUUGGAUAGAAUUUAGUUA here?
A: 0.00729 ± 0.0047

Q: UCCUGCUACUGCUUGCAUAGUAUUUACUUA was tested. Which “pre-steady-state target cleavage rate” value did it give?
A: 0.082 ± 0.014

Q: Which “pre-steady-state target cleavage rate” value does the source give for UCCUGGAUGUCGAAGCAUAGUAUAUAGUAA here?
A: 0.012 ± 0.0042

Q: With UCCUGGAUCAGCUUGCUUAGUAUUUUCAAA as the sequence, how does the “pre-steady-state target cleavage rate” value read?
A: 0.0126 ± 0.0057

Q: For UCCUGCUACAGCUUGCAUAGUAUUUACUUA, which “pre-steady-state target cleavage rate” value is on record?
A: 0.171 ± 0.032

Q: With UCCUGGUACAGCUUGGUAAGUAUUUAGAAA as the sequence, how does the “pre-steady-state target cleavage rate” value read?
A: 0.0185 ± 0.0092

Q: With UCCUGGAACUCCUUGCAUAGUAUUUACAAA as the sequence, how does the “pre-steady-state target cleavage rate” value read?
A: 0.241 ± 0.061

Q: For “UCCUGGAUGUCGAACGAUAGUAUUUAGUAA [g3:g14:cont:t1A]”, which “pre-steady-state target cleavage rate” value is on record?
A: < 0.0001

Q: For UCCUGGAUGAGCUUGCUAUAGUAUUUAGUUA, which “pre-steady-state target cleavage rate” value is on record?
A: 0.00431 ± 0.0032

Q: For UCCUGGAUGUCCUUGCAUAGUAUAUAGUAA, which “pre-steady-state target cleavage rate” value is on record?
A: 0.0276 ± 0.01

Q: How did the “pre-steady-state target cleavage rate” value turn out when UCCUGGAUCAGCUUGCAUAGUAAAUAGUAA was run?
A: 0.196 ± 0.033

Q: With UCCUGGAUGUGCUUCGAUAGUAUUUAGUAA as the sequence, how does the “pre-steady-state target cleavage rate” value read?
A: 0.0404 ± 0.011

Q: UCCUGCUACAGCUUGCAUUCAAUUUAGUUA was tested. Which “pre-steady-state target cleavage rate” value did it give?
A: 0.00485 ± 0.0037

Q: Which “pre-steady-state target cleavage rate” value does the source give for UCCUCCAUGAGCUUGCAUAGUAUUUUCAAA here?
A: 0.0168 ± 0.0069

Q: How did the “pre-steady-state target cleavage rate” value turn out when UCCUGGAUCAGCUUGCAUAGUAAAAAGUAA was run?
A: 0.108 ± 0.021

Q: Which “pre-steady-state target cleavage rate” value does the source give for UCCUGGAAGAGCUUGCAUAGUAUUUAGAAA here?
A: 0.109 ± 0.025

Q: Which “pre-steady-state target cleavage rate” value does the source give for UCCUGGAUGUCGUUGCAUAGUAUUAAGUAA here?
A: 0.0273 ± 0.012

Q: How did the “pre-steady-state target cleavage rate” value turn out when UCCUGGUACACCUUGCAUACUAUUUAGUUA was run?
A: 0.228 ± 0.072

Q: With UCCUGCUACAGCUUGCAUUCUAUUUACAAA as the sequence, how does the “pre-steady-state target cleavage rate” value read?
A: 0.0141 ± 0.0062

same assay, conditions: auxiliary factor: none (no GTSF1)

Q: How did the “pre-steady-state target cleavage rate” value turn out when UCCUGGAUGUCGAAGCAUAGUAUUAUCUUA was run?
A: < 0.0001

Q: UCCUGGAUCAGCAACCAUAGUAUUUUCAAA was tested. Which “pre-steady-state target cleavage rate” value did it give?
A: < 0.0001

Q: With UCCUGGAUGUCGAACGAUAGUGUUUAGUUA as the sequence, how does the “pre-steady-state target cleavage rate” value read?
A: < 0.0001

Q: With UCCUGGAUGUCGAAGCAUAGUAAUAAGUUA as the sequence, how does the “pre-steady-state target cleavage rate” value read?
A: < 0.0001

— the supplement of paper PMC10338343
